# Whole data set: some 110,000 compounds, median “z-score” near -0.1, cut for the highest 2% near 2. The sample holds the highest values, similar compounds and a random draw of the others, so the mix is not that of the screen. Calls of active or inactive are those of the source.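 How the source made its calls: active means z-score in the third read window above 3 or below -3; inactive means the rest.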
# Target: Metabotropic glutamate receptor 8 (Rattus norvegicus) (UniProt P70579)
# Test: rat mGluR8 modulators via GIRK flux, primary screen, cell-based, thallium flux, HTS (AID 488969)
# Settings: HEK293 rat mGluR8, GIRK (G protein-gated inwardly rectifying potassium channel) thallium flux, FluoZin2; at 10 µM; stronger effect = higher value; submaximal glutamate (EC20) added with thallium
# Metabotropic glutamate receptor 8 (Rattus norvegicus), sequence (P70579 whole entry, looked up): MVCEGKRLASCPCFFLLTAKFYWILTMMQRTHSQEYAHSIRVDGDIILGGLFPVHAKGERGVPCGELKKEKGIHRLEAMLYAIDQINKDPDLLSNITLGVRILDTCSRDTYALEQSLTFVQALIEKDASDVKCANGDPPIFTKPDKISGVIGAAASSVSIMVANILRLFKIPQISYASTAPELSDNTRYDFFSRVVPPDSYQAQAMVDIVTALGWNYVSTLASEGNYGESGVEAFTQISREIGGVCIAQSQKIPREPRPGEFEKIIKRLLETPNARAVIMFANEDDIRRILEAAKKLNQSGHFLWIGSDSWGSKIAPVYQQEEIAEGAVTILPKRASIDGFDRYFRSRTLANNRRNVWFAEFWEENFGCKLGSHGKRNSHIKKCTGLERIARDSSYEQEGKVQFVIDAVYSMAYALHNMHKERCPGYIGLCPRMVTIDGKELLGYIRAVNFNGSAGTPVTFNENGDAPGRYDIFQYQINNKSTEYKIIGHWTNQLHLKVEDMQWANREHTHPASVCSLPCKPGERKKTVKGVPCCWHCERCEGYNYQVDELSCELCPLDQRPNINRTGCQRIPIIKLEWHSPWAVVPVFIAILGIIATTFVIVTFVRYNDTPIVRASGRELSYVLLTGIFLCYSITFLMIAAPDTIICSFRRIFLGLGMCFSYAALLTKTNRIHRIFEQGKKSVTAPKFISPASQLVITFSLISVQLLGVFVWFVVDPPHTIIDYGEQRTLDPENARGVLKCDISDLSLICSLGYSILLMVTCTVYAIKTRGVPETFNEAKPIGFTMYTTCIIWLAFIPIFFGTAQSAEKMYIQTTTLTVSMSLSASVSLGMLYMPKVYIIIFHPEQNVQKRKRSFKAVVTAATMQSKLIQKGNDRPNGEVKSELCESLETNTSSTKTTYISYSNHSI
row,Compound,z-score
1,Cc1cc(N2CCOCC2)n2ncc(-c3ccccc3)c2n1,-0.401
2,N/C(=N\OC(=O)Cc1ccccc1)c1ccc(Br)cc1,2.92
3,COC(=O)C1CCN(C(=O)CSc2ccccc2)CC1,-0.196
4,Cc1cc2cc(CN(CCN3CCOCC3)C(=O)Nc3ccccc3F)c(=O)[nH]c2cc1C,-0.536
5,O=C(CCSc1ccc(Cl)cc1)N1CCOCC1,-0.207
6,Cc1ccc2nc(N3C(=O)C(O)=C(C(=O)c4ccco4)C3c3cccs3)sc2c1 (stereo not drawn),-1.09
7,CCOC(=O)c1ccc(NC(=O)c2cc(OC)c(OC)c(OC)c2Br)cc1,0.551
8,Cc1cc(NC(=O)CSc2nc3ccccc3c(=O)n2Cc2ccccc2)no1,4.05 (active)
9,CCc1ccc(NCc2nc3ccccc3c(=O)[nH]2)cc1,-0.644
10,Cc1ccc(-c2noc(CCC(=O)NC3CCN(Cc4ccccc4)CC3)n2)cc1,2.02
11,Nc1nonc1C(=O)NCCNCc1cc(Br)ccc1OCc1ccc(F)cc1,0.587
12,COc1ccc(NC(=S)SC)cc1OC,3.35 (active)
13,COc1ccc(C(=O)N/N=C/c2cccc3cccnc23)cc1,-0.417
14,CCCCC(=O)Nc1ccc(C(=O)NNC(=O)CCCOc2ccc(Cl)cc2Cl)cc1,-0.184
15,CC1CCCCN1C(=O)Nc1cccc(Cl)c1 (stereo not drawn),0.789
16,Cc1cc(OCC(=O)NCC(C)C)cc(C)c1Br,-0.137
17,CC1CCN(S(=O)(=O)c2cc(C(=O)N3CCN(c4ncccn4)CC3)ccc2Br)CC1,-0.827
18,Cc1cc(C(=O)OCC(=O)Nc2ccc(F)c(F)c2)c(C)o1,0.0113
19,Cc1ccc(N2CN=C(c3ccccc3)NC2=S)cc1,0.328

row,Compound,z-score
1,CCN(CC)C(=O)COc1ccc2oc(C)c(C(=O)OC(C)C)c2c1,-0.537
2,Cc1ccc(C(=O)CC(=O)c2cc(Cl)ccc2O)cc1,7.14 (active)
3,CC(=O)Nc1c(OC(C)=O)ccc2c(C)cc(=O)oc12,-0.24
4,CCOc1cc(-c2noc(-c3cccnc3)n2)ccc1OC,3.79 (active)
5,O=C(CSc1nnc(CN2CCOCC2)n1-c1ccc(Cl)cc1)Nc1cc(Cl)ccc1O,-0.794
6,O=C(CN1C(=O)CCS(=O)(=O)c2ccccc21)Nc1cccc(F)c1,-0.608
7,COc1ccc(OCCNc2cc(N3CCCCC3)ccc2[N+](=O)[O-])cc1,-0.255
8,O=C(c1cnn2c(C(F)(F)F)cc(-c3ccco3)nc12)N1CCCc2ccccc21,-0.976
9,CC(C)Oc1cccc(C(=O)NC(=S)Nc2ccccc2)c1,3.26 (active)
10,C=CCN1C(=O)/C(=C2/Sc3ccccc3N2C)SC1=Nc1ccccc1C,-0.792
11,Cc1nn2c([nH]c(=O)c3ccccc32)c1C=O,0.184
12,Cc1nc2ccccc2cc1C(=O)N/N=C/c1cccs1,-0.0999
13,CCOCCOc1nc2c(c(=O)n(C)c(=O)n2C)n1CCc1ccccc1,-0.18
14,O=C(COC(=O)CCC1CCCC1)Nc1nc2c(F)c(F)c(F)cc2s1,2.48
15,C/C(=N\NC(=S)Nc1cccc(C)c1)c1ccccc1,5.36 (active)
16,CC(C)C(=O)Nc1ccnc(-c2cccnc2)n1,-0.0191
17,CCCCP(=O)(CCCC)CCP(=O)(c1ccccc1)c1ccccc1,-0.667
18,O=C(CCNS(=O)(=O)c1ccc2c(c1)CCC(=O)N2)NCc1cccnc1,-0.489
19,Cc1ccc(-n2c(SCC(N)=O)nnc2-c2ccccn2)cc1C,0.0328

# — PubChem BioAssay AID488969 (Vanderbilt High Throughput Screening Facility, 2010)
